Active and inactive are the calls of the source.

The results in this text go back to PubChem BioAssay.

For experiment [1], the system named is Plasmodium falciparum Sir2 (PF13_0152, Sir2A). The experiment in a line: pfSir2 binders on small-molecule microarrays, primary screen, biochemical, small-molecule microarray, 635 nm fluorescence (AID 1098).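 Also: score merges spot fluorescence intensity with its signal-to-noise ratio.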 Particulars: small-molecule microarray binding, fluorescence 635 nm; higher = more signal.
A short description of experiment [2]: small-molecule microarray binders of probe aDKK1, primary screen, biochemical, biotinylated probe, 635/667 nm fluorescence (AID 1099).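 Also: score merges 667nm spot fluorescence with signal to noise across triplicate slides; reference of the scale not given here.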 Particulars: higher = more signal.
A short description of experiment [3]: small-molecule microarray binders of probe aCHRDL2, primary screen, biochemical, biotinylated probe, 635/667 nm fluorescence (AID 1100). Particulars: higher = more signal.
Experiment [4] in a line: splicing luciferase reporter signal modulators, primary screen, spliceosome inhibition project, cell-based, HEK293, splice +/- reporter (AID 1101).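 Also: HEK293 cells carrying a splicing-competent luciferase reporter gene; test concentration not given here.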 Particulars: luminescence, 24 h, higher = more signal, called active from +8 up or from −8 down. In general terms: In a reporter assay the amount or activity of a reporter protein is the signal.
The target in experiment [5] is Fibroblast growth factor 10 (Homo sapiens) (UniProt O15520). Description: FGF10 binders on small-molecule microarrays, primary screen, biochemical, small-molecule microarray, 635 nm fluorescence (AID 1102). Particulars: FGF10 binding, fluorescence 635 nm, higher = more signal.
Chain of Fibroblast growth factor 10 (Homo sapiens) (O15520 whole entry, looked up): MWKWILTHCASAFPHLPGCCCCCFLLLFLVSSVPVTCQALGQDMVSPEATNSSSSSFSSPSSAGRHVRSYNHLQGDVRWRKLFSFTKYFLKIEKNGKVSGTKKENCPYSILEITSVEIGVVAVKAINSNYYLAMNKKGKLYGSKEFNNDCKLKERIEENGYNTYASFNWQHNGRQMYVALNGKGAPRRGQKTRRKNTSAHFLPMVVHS
Experiment [6] relates to glycogen synthase kinase-3 (GSK3A per assay name; protocol says GSK3B). The experiment in a line: GSK3 binders on small-molecule microarrays, primary screen, biochemical, small-molecule microarray, 635 nm fluorescence, GSK3A (AID 1103). Also: the record names both GSK3A and GSK3B. Particulars: small-molecule microarray binding, fluorescence 635 nm; higher = more signal.
Experiment [7] concerns the target Epidermal growth factor receptor (Homo sapiens) (UniProt P00533). The experiment in a line: EGFR binders on small-molecule microarrays, primary screen, biochemical, small-molecule microarray, 635 nm fluorescence (AID 1104).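 Also: score merges 667 nm emission intensity with spot signal to noise over triplicate slides.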 The following applies: EGFR binding, higher = more signal.
Experiment [8] deals with Follistatin-related protein 3 (Homo sapiens) (UniProt O95633). Description: FSTL3 binders on small-molecule microarrays, primary screen, biochemical, small-molecule microarray, 635 nm fluorescence (AID 1105).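 Also: score merges emission near 667 nm and signal to noise per printed spot across three slides.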 Particulars: FSTL3 binding, higher = more signal.
Chain of Follistatin-related protein 3 (Homo sapiens) (O95633 whole entry, looked up): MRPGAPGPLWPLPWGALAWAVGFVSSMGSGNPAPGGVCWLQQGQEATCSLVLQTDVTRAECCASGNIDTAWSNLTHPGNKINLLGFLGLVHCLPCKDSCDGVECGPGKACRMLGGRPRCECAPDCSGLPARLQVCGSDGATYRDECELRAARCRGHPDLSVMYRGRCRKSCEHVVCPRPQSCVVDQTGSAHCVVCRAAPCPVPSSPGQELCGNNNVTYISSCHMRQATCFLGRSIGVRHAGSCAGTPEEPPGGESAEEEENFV
In experiment [9] the target is Dickkopf-related protein 1 (Homo sapiens) (UniProt O94907). The experiment in a line: DKK1 binders on small-molecule microarrays, primary screen, biochemical, small-molecule microarray, 635 nm fluorescence scan (AID 1106).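 Also: score merges emission near 667 nm with signal to noise over three replicate slides.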 Particulars: DKK1 binding, higher = more signal.
Chain of Dickkopf-related protein 1 (Homo sapiens) (O94907 whole entry, looked up): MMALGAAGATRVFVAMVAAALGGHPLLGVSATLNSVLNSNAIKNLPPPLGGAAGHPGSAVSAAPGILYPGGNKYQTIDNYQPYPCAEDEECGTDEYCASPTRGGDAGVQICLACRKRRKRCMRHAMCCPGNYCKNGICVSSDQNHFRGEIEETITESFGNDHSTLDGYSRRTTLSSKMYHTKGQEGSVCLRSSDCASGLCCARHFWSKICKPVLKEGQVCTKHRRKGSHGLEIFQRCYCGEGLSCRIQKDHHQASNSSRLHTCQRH
Experiment [10] relates to Inhibin beta A chain (activin A). Description: INHBA (activin A) binders on microarrays, primary screen, biochemical, small-molecule microarray, 635 nm fluorescence scan (AID 1107).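 Also: mouse activin A protein probed at 4.33 µg/mL on printed slides; score merges bound-protein fluorescence near 667 nm with spot signal-to-noise.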 Particulars: small-molecule microarray binding, higher = more signal.

Chain of Epidermal growth factor receptor (Homo sapiens) (P00533 whole entry, looked up): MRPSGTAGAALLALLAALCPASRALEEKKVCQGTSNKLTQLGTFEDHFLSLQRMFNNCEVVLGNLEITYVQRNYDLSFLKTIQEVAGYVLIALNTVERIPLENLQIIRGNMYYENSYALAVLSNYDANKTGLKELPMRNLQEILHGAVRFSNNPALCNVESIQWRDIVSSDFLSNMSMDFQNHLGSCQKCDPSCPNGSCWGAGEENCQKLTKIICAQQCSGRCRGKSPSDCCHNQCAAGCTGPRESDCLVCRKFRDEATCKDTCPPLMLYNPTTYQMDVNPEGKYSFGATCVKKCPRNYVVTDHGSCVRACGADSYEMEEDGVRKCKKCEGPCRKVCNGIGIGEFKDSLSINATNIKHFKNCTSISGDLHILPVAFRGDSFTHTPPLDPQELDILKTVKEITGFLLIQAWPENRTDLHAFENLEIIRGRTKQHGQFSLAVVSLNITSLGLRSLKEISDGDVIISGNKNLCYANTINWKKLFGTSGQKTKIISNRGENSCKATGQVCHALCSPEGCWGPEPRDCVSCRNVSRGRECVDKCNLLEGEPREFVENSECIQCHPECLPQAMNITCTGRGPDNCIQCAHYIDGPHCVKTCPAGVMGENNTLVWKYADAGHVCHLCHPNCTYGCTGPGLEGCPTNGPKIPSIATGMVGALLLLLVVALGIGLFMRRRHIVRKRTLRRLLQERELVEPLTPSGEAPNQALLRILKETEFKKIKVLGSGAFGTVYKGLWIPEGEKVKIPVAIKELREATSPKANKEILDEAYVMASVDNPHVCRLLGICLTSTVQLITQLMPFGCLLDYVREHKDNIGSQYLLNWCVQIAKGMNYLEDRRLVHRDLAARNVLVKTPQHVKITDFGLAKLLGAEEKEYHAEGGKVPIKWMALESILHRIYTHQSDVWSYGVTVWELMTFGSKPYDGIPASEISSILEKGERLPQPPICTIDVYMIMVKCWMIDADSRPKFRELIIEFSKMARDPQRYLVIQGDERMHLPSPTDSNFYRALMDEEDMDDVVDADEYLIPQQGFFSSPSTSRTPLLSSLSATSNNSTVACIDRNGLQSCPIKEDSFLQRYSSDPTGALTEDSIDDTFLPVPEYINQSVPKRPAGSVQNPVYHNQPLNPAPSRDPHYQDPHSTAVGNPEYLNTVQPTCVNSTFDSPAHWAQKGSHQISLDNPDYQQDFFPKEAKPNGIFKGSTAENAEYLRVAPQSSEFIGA

Regarding `COc1ccc(C(=O)Nc2cccc(CN3C(=O)[C@@]4(O[C@@H](CC(=O)N5CCC[C@H]5CO)[C@H]([Si](C)(C)c5ccc(OC)cc5)[C@H]4C)c4ccccc43)c2)cc1`, the composite z-score is 1.21 in experiment [1]; -0.0379 in [2]; -0.183 in experiment [3]; 0.43 in experiment [5]; 0.744 in [6]; 0.527 in experiment [7]. Besides, the composite z-score in experiment [8] was determined as 0.839; in [9], 0.496; in experiment [10] it was 0.182. The z-score in experiment [4] is 1 (inactive).
With `O=C(NC1CC1)[C@@H]1c2ccccc2C(=O)N(Cc2ccc(OC(F)(F)F)cc2)[C@H]1c1ccc(CO)cc1`, the composite z-score is 0.572 in [1]; -0.082 in experiment [2]; 0.111 in [3]; 0.567 in [5]; -0.589 in experiment [6]; 0.0972 in experiment [7]. The figures for the composite z-score in [8], in experiment [9] and in experiment [10] were 0.301, 0.864 and 0.301, respectively. Further, in experiment [4], the z-score is -0.599 (inactive).
`C[C@@H]1ON(c2ccc(I)cc2)[C@H](c2cccc(NC(=O)OCC3c4ccccc4-c4ccccc43)c2)[C@H]1C(=O)N1C(=O)OC[C@H]1Cc1ccccc1`: the composite z-score was 0.683 in [1]; 1.04 in [2]; -0.387 in experiment [3]; 0.252 in experiment [5]; 0.529 in experiment [6]; 0.325 in experiment [7]. Also, the figures for the composite z-score in experiment [8], in experiment [9] and in experiment [10] were 0.951, 1.05 and 0.529, respectively. Further, the z-score in experiment [4] was -0.271 (inactive).
As for `O=C1NC(=O)C2C1C=CC(C(O)c1ccc([N+](=O)[O-])cc1)N2Nc1ccccn1` (stereo not given), the composite z-score in experiment [1] was -0.0076; in [2], 0.0152; in [3], 0.14; in [5], 0.32; in experiment [6], -0.34; in [7], 0.633. Moreover, the composite z-score in [8] is -0.0907; in experiment [9], 0.328; in experiment [10], 0.854. Moreover, in experiment [4], the z-score is 1.34 (inactive).
Consider `[N-]=[N+]=Nc1ccccc1C[C@@]1(C(=O)NCc2ccccc2)N=C(c2ccc(OCCCO)cc2)O[C@@H]1c1ccccc1N=[N+]=[N-]`, for which the composite z-score was found to be 1.07 in experiment [1]; 0.61 in experiment [2]; 1.01 in experiment [3]; 1.1 in experiment [5]; 0.913 in experiment [6]; 0.0359 in experiment [7]. In addition, the composite z-score in experiment [8] is 0.309; in experiment [9] it was -0.0102; in experiment [10], 1.04. The z-score in [4] was -0.457 (inactive).
Regarding `C=C(CCCC)/C(=C/C[C@@H](OC(C)=O)c1ccc(CO)o1)c1cnc2ccccc2c1`, the composite z-score in experiment [1] was 1.08; in experiment [2], -0.282; in [3], -0.428; in [5], 1.46; in [6], 1.3; in experiment [7] it was 0.533. Further, the results for the composite z-score in [8], in [9] and in [10] were 1.4, 0.768 and 1.05, respectively. Moreover, the z-score in experiment [4] is 0.179 (inactive).
Turning to `COCCn1c(C(=O)N(C)C)cc2c1C[C@H]1CN(C(=O)c3ccccc3)[C@@](Cc3ccc(OC)cc3)(C(=O)OC)[C@@H]21`, the composite z-score in experiment [1] was determined as 0.816; in experiment [2], 0.785; in experiment [3] it was 1.34; in experiment [5], 0.26; in [6], 0.22; in experiment [7], 0.0351. In addition, the composite z-score in [8] is 0.324; in experiment [9] it was -0.745; in experiment [10] it was 1.21. Further, in experiment [4], the z-score is -0.346 (inactive).
Take `CC(C)NC(=O)[C@@]1(c2ccc([N+](=O)[O-])cc2)CC(=O)N(CC23CC4CC(CC(C4)C2)C3)[C@@H]1c1ccc(CO)cc1`: the composite z-score is 1.4 in experiment [1]; 0.998 in experiment [2]; 0.931 in [3]; 0.911 in experiment [5]; 1.34 in [6]; 0.396 in experiment [7]. The composite z-score stood at 1.45 in [8], 1.3 in experiment [9] and 0.64 in [10]. Further, the z-score in [4] was -0.279 (inactive).
Turning to `COC(=O)C(CC#Cc1ccc2c(c1)[C@]1(C(=O)N2)[C@H](C(=O)N2CCc3cc(OC)c(OC)cc3C2)[C@H]2C(=O)O[C@H](c3ccccc3)[C@H](c3ccccc3)N2[C@@H]1c1ccccc1OCCO)C(=O)OC`, the composite z-score in [1] is 1.3; in experiment [2], 0.581; in [3] it was 0.623; in experiment [5] it was 0.954; in [6], 1.34; in experiment [7] it was 0.529. Also, the figures for the composite z-score in experiment [8], in experiment [9] and in experiment [10] were 1.28, 0.627 and -0.592, respectively. The z-score in experiment [4] was 0.234 (inactive).
Consider `COc1ccc([Si](C)(C)[C@@H]2[C@@H](CC(=O)N3CCC[C@H]3CO)O[C@]3(C(=O)N(Cc4cccc(N5CCCCC5=O)c4)c4ccccc43)[C@H]2C)cc1`, for which the composite z-score is 1.29 in [1]; -0.246 in [2]; -0.115 in experiment [3]; 0.32 in experiment [5]; 0.523 in experiment [6]; 0.0941 in experiment [7]. The composite z-score was determined as 0.747 in experiment [8], 0.414 in experiment [9] and 0.27 in experiment [10]. Besides, the z-score in experiment [4] was 0.238 (inactive).
`[N-]=[N+]=Nc1ccccc1[C@@H]1OC(c2ccc(OCCCO)cc2)=N[C@]1(CCS(=O)(=O)c1ccccc1)C(=O)NCC(O)CO` (stereo not given in full): the composite z-score is 1.73 in experiment [1]; -0.181 in [2]; 0.72 in [3]; -0.176 in [5]; 0.434 in experiment [6]; -0.586 in [7]. Further, the composite z-score was -0.332 in experiment [8], -0.328 in experiment [9] and 0.693 in experiment [10]. Besides, in experiment [4], the z-score is -0.633 (inactive).
Consider `O=C(NCC(O)CO)C1N=C(c2ccc(OCCCO)cc2)N(c2ccccc2)O1` (stereo not given), for which the composite z-score in [1] is -0.144; in experiment [2] it was -0.12; in [3], -0.104; in experiment [5], 0.897; in experiment [6], 0.65; in experiment [7], 0.195. Further, the composite z-score in experiment [8] is 0.799; in experiment [9], 0.433; in [10] it was -0.899. Further, in experiment [4], the z-score was -1.13 (inactive).
As to `COCCOC(=O)N1C(=O)[C@@]2(c3cc(C#Cc4ccc(OC)cc4)ccc31)[C@H](c1ccc(OCCO)cc1)N1[C@H](c3ccccc3)[C@H](c3ccccc3)OC(=O)[C@H]1[C@@H]2C(=O)NC[C@H](O)c1ccccc1`, the composite z-score in experiment [1] was 1.38; in experiment [2] it was 0.92; in experiment [3] it was 0.537; in experiment [5] it was 1.16; in experiment [6], 1.27; in [7], 0.696. Also, the composite z-score in experiment [8] is 0.475; in experiment [9], 0.473; in [10], 0.961. The z-score in [4] is -0.279 (inactive).
With `COCCOC(=O)N1C(=O)[C@@]2(c3cc(C#CCCO)ccc31)[C@H](c1ccccc1OCCO)N1[C@H](c3ccccc3)[C@H](c3ccccc3)OC(=O)[C@H]1[C@@H]2C(N)=O`, the composite z-score is 1.3 in [1]; -0.154 in [2]; 0.0318 in experiment [3]; 1.19 in [5]; 1.21 in [6]; 0.312 in experiment [7]. In addition, the composite z-score in [8] was 1.05; in experiment [9], 0.433; in [10] it was -0.0938. Further, the z-score in experiment [4] was -1.51 (inactive).
